Sfp inh: qHTS Assay for Inhibitors of Bacillus subtilis Sfp phosphopantetheinyl transferase (PPTase); AID 1490, 2009; hit rate 3.5% among 310,000; Potency, µM, for inactives: largest response in the series, negative = inhibition, most hits filed as inhibitors; 4'-phosphopantetheinyl transferase ffp (Bacillus subtilis), Q9F4F7; Biochemical Sfp PPTase activity, qHTS;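 note: the enzyme is Sfp with the accession as filed and its product quenches rhodamine fluorescence; potency is the fitted concentration of half-maximal effect; 0% = enzyme reaction without inhibitor and -100% = no enzyme wells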
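Step 1, compound plus 15 nM Sfp-PPTase, 15 min, room temperature. Step 2, add rhodamine-CoA (5 uM) and BHQ-2-YbbR (12.5 uM). Step 3, read 525/598 nm fluorescence at 0 and 30 min.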
Mm-Cpn inhibitor: Inhibitors of TCP-1 ring complex (TRiC) of Methanococcus maripaludis (MmCpn): qHTS; Chaperonin Mm-Cpn (Methanococcus maripaludis); purified Mm-Cpn ATPase, ADP Transcreener TR-FRET; Potency, µM (doses to about 76.9 µM), for the others: top-dose activity, negative = inhibition, most hits filed as inhibitors; hit rate 0.031% among 330,000; note: potency is the fitted concentration of half-maximal effect; nearly all actives have a fitted effect of over 80% in size
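Eu-cryptate anti-ADP/ADP-d2 competition gives a ratio inversely related to ADP. Enzyme at 25 nM was pre-exposed to compound for 10 min, then given 10 uM ATP for 30 min, 37°C throughout.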
VDR inh: Inhibitors of the vitamin D receptor (VDR): qHTS. Vitamin D3 receptor (Homo sapiens), P11473. VDR-SRC2-3 peptide fluorescence polarization, 2 h. Potency, µM, inactives show max response, negative = inhibition, most hits filed as inhibitors. hit rate 0.93% among 400,000. AID 504847, 2011; note: potency is the fitted concentration of half-maximal effect
Target sequence (P11473 whole entry, looked up): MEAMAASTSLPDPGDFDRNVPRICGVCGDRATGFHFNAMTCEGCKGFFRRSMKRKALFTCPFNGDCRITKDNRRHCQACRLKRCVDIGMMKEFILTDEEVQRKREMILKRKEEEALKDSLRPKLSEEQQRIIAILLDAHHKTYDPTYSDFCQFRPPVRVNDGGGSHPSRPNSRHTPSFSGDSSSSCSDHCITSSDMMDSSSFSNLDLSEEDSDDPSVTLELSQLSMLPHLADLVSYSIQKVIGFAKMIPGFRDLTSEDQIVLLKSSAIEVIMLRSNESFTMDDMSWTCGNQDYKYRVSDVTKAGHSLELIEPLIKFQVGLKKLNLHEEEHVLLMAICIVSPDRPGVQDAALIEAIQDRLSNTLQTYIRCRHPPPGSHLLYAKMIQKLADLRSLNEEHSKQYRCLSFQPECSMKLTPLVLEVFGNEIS
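Reagent solutions, kept cold and dark, are dispensed first; compounds are then pinned in at 23 nl, plates briefly spun, and incubated 2 h at ambient temperature. Inhibition of VDR–SRC2-3 peptide binding is read by fluorescence polarization.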
PLK1 PBD block: qHTS for Inhibitors of PLK1-PDB (polo-like kinase 1 - polo-box domain): Primary Screen | Serine/threonine-protein kinase PLK1 (Homo sapiens), P53350 | hit rate 2.8% among 360,000 | Potency, µM, inactives show max response, negative = inhibition, hits mostly inhibitors | Plk1 PBD binding of FITC phosphopeptide, fluorescence polarization; note: potency is the fitted concentration of half-maximal effect; series mostly up to about 57 µM; nearly all actives have a fitted effect of over 65% in size
G9a block: qHTS Assay for Inhibitors of Histone Lysine Methyltransferase G9a. Histone-lysine N-methyltransferase EHMT2 (Homo sapiens), Q96KQ7. G9a H3K9 monomethylation, AlphaScreen, 2 h. Potency, µM (series often up to 102 µM), without a hit: at the top dose activity, negative = inhibition, usual class: inhibitors. hit rate 8.8% among 350,000. AID 504332, 2011; note: potency is the fitted concentration of half-maximal effect; nearly all actives have a fitted effect of over 75% in size
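Enzyme 20 nM + cpd, 15 min RT; add b-H3K9 pep 500 nM / SAM 20 uM; 2 h RT; anti-H3K9me1 Ab 0.5 ug/mL + SA donor / anti-rabbit acceptor beads 20 ug/mL each, 10 min; AlphaScreen read.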
CCT chaperon mod: High-Throughput Screening for Modulators of Cytosolic Chaperonin Activity. AID 651819, 2012. activity change, % (concentration not given with the values), hits read low. purified chaperonin ATPase assay, HTRF ADP detection, 30 min. hit rate 0.3% among 360,000; in the data active = activity change below about -30%
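First, chaperonin was dispensed at 40 nM or 20 nM final depending on batch activity. Next, compounds were pinned at 76 uM and ATP added at 10 uM. After 30 min at 37 °C, ADP detection reagents ran 30 min at ambient temperature.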
* hit, by the source's call; ? = inconclusive; . = no result shown; [ ] = another dose, or the depositor's remark. Hits are enriched below; roughly 10% of the tested compounds scored in any of these assays. Unless noted, calls come from the whole dose curve; as a rule, active = well fitted curve in the direction sought with a large enough effect; inconclusive = small, poorly fitted or top-dose-only effect, or another doubt; inactive = no such curve, though single readings can be large; an effect the other way counts as inactive or inconclusive. Unless noted, % is set by controls: 0 for no effect and ±100 for the full control effect.

SMILES	Sfp inh	Mm-Cpn inhibitor	VDR inh	PLK1 PBD block	G9a block	CCT chaperon mod
O=C(NCCCN1CCN(c2ccccc2F)CC1)c1ccc2nc(CCc3ccccc3)oc2c1	.	.	2%	.	-44%[59 µM]	.
CCNC(=O)COc1ccc(/C=C2\COc3ccccc3C2=O)cc1OC	-4%	-2%	35µM*	-22%	40µM*	-2
CN(C)CCOC(=O)C1(c2ccccc2)CCCC1	10%	0%	-4%	-13%	-15%	-2
COc1cc(CNCCN2CCOCC2)ccc1OCC(=O)NC(C)(C)C	71µM*	-3%	-8%	-7%	?	-3
Cc1cc(N/N=C2/CCCc3ccccc32)nc2ccccc12	?	1%	3%	6%	50µM*	0
CCOc1ccc(NC(=O)NCCc2c(C)nn(C)c2C)cc1	.	.	8%	.	3%[12.7 µM]	.
O=C(O)c1ccc(/C=N/Nc2cccc(C(F)(F)F)c2)cc1	10%	2%	-18%	?	?	-3
COc1ccc(C2=NN(C(=O)c3ccccc3)C(c3ccc(OC)c(OC)c3)C2)c(O)c1 (stereo not drawn)	-10%	0%	-25%	-12%	71µM*	-1
COc1cccc(/C=C/C(=O)c2c(O)cc(C)oc2=O)c1O	5%	-12%	?	-12%	?	0
OC(CNCc1ccncc1)c1ccccc1 (stereo not drawn)	15%	0%	-19%	27µM*	22%[59 µM]	0
O=C(NCc1cccnc1)c1ccccc1NS(=O)(=O)c1ccccc1	7%	3%	4%	-5%	5%	1
C=C(C)Cc1c(C)c(C#N)c2[nH]c3ccccc3n2c1=O	5%	-3%	6%	-6%	-2%	-1
Cc1ccc(C(=O)Sc2cccccc2=O)cc1	50µM*	-3%	20µM*	2.7µM*	10µM*	-1
COc1ccccc1NC(=O)C1=C(C)Nc2nc(SCC(=O)c3ccc(C)cc3)nn2C1c1ccc(F)cc1 (stereo not drawn)	.	.	11%	.	3%[59 µM]	.
COCCCNC(=O)c1cnn(-c2ccccc2Cl)c1C1CCN(C(=O)OC(C)(C)C)CC1	.	.	23%	.	-11%[59 µM]	.
Cc1cnc2c(c1SCC(=O)N(C)c1ccccc1)c(=O)n(C)c(=O)n2C	.	.	7%	.	-25%[59 µM]	.
O=C1CCCC2=C1C1O[C@](CCCCN3C(=O)c4ccccc4C3=O)(Cc3ccccc31)O2	-2%	0%[15.4 µM]	.	.	.	.
O=C(O)CSc1c(-c2cccs2)[nH]c2ccccc12	0%	-14%	?	27µM*	18%[59 µM]	1
CCC(C)(C)NC(=O)CN(Cc1ccccc1Cl)C(=O)CCC(=O)Nc1cc(C)ccn1	20µM*	0%	-3%	-5%	.	3
CCN(c1ccccc1)c1cc2ccccc2c(=O)[nH]1	-10%	-2%	?	30µM*	?	-1
O=S(=O)(c1ccc(Cl)c(NC(=S)N/N=C/c2ccc(O)cc2)c1)N1CCOCC1	12%	1%	-5%	-15%	1.4µM*	1
CC(=O)N1c2ccc(S(=O)(=O)N3CCCCCC3)cc2CC1C(=O)NCc1ccccc1F (stereo not drawn)	.	.	3%	.	0%[59 µM]	.
O=S(=O)(Nc1cc(S(=O)(=O)N2CCCC2)ccc1O)c1ccc(Cl)s1	.	-2%	-20%	-5%	56µM*	-1
O=C(CN1C(=O)C2CCCCN2c2ccc(C(=O)N3CCCC3)cc21)NCc1ccc(F)cc1 (stereo not drawn)	.	.	3%	.	-1%[59 µM]	.
O=C1NC(=O)/C(=C/c2ccc(-c3cc(C(=O)O)ccc3Cl)o2)S1	32µM*	2%	-21%	?	.	-2
